Screens from PubChem BioAssay.
PLC-gamma1 inh: PLC-gamma1 enzyme inhibitors, primary screen, biochemical, fluorescence, purified enzyme | 1-phosphatidylinositol 4,5-bisphosphate phosphodiesterase gamma-1 (Homo sapiens), P19174 | fluorogenic substrate | inhibition, % at 12.2 µM | 370,000 compounds, 0.84% hits | AID 720700, 2013
bovine MsrA act: bovine MsrA enzyme activators, primary screen, biochemical, absorbance, HTS. Methionine sulfoxide reductase A (Bos taurus). activation, % at 10.6 µM. 360,000 compounds, 0.3% hits. AID 602163, 2012. purified bovine MsrA, absorbance read-out; in the data active = activation above about 7.5%;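 note: 0% = vehicle and 100% = reference activator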
MsrA inhibitor: bovine MsrA enzyme inhibitors, primary screen, biochemical, absorbance, HTS; AID 651718, 2012; purified bovine MsrA, absorbance read-out; 360,000 compounds, 0.75% hits; inhibition, % at 15.5 µM; in the data active = inhibition above about 4.5%;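 note: 0% = vehicle wells with enzyme and 100% = reference inhibitor wells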
PLC-beta3 inh: human PLC-beta3 inhibitors, primary screen, biochemical, fluorescence; 1-phosphatidylinositol 4,5-bisphosphate phosphodiesterase beta-3 (Homo sapiens), Q01970; Purified PLC-beta3, fluorogenic substrate; inhibition, % at 12.2 µM; 370,000 compounds, 0.18% hits; in the data active = inhibition above about 11%;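 note: 0% = median of compound wells on plate and 100% = full blocker control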
PLCgamma1 ctr: PLC-gamma1 enzyme inhibitors, counter-screen for PLC-beta3 inhibitor project, biochemical, fluorescence; shares compounds with PLC-gamma1 inh; purified PLC-gamma1, fluorogenic substrate; inhibition, % at 12.3 µM; 3,300 compounds, 3.1% hits
PLCbeta3 conf: PLC-beta3 inhibitor confirmation, biochemical, fluorescence, purified enzyme; shares compounds with PLC-gamma1 inh; fluorogenic substrate fluorescence; inhibition, % at 12.3 µM; 3,300 compounds, 1% hits; AID 743261, 2014; in the data active = inhibition above about 11%
Starred values were filed as active, the others as inactive; ! = not confirmed by another sample. In the library only some 1.9% were active in any assay of this set; here they are far more common. Cut-off read from the data, not from the text of the source, unless noted: active = inhibition above about 9.5%; inactive = the rest.

For COc1ccc(NS(=O)(=O)c2cc([N+](=O)[O-])ccc2NN=Cc2ccccc2OCC(=O)O)cc1 the results were PLC-gamma1 inh -153, bovine MsrA act -2, MsrA inhibitor 0 and PLC-beta3 inh -267.
CCN(CC)C(=O)c1sc(NC(=O)c2ccc3c(c2)OCO3)c(C#N)c1C was read as PLC-gamma1 inh -7, bovine MsrA act -13, MsrA inhibitor 2 and PLC-beta3 inh -3.
Screening CC(OC(=O)c1cccc(S(=O)(=O)N2CCCCC2)c1)C(=O)NCC1CCCCC1 (stereo unspecified) returned PLC-gamma1 inh 9.9*, bovine MsrA act -1, MsrA inhibitor 0, PLC-beta3 inh 0, PLCgamma1 ctr 4 and PLCbeta3 conf 3.
Screening CCC(C)(O)C(=O)N[C@H]1CCCN1C(=O)/C=C/c1ccccc1 (stereo partly specified) returned PLC-gamma1 inh 11*, bovine MsrA act -1, MsrA inhibitor 1, PLC-beta3 inh 4, PLCgamma1 ctr -8 and PLCbeta3 conf -23.
For CC(C)(C)c1ccc(CNc2nc(-c3ccccn3)nnc2-c2ccccc2)cc1 the results were PLC-gamma1 inh 18*, PLC-beta3 inh 5, PLCgamma1 ctr 14* and PLCbeta3 conf 15*.
`CC(=O)c1c(C)[nH]c(C(=O)OCC(=O)NCCc2ccc(Cl)cc2)c1C` gave PLC-gamma1 inh 11*, bovine MsrA act 0, MsrA inhibitor 0, PLC-beta3 inh 2, PLCgamma1 ctr 3 and PLCbeta3 conf -2.
For COc1ccc(C(=O)N2CCCC(c3cc(C(=O)NCc4ccc(F)cc4)no3)C2)cc1 (stereo unspecified) the results were PLC-gamma1 inh 9.7*, bovine MsrA act -6, MsrA inhibitor 1, PLC-beta3 inh 6, PLCgamma1 ctr -7 and PLCbeta3 conf -1.
COCCNS(=O)(=O)c1ccc(OCC(=O)OC)c(Cl)c1 was read as PLC-gamma1 inh -37, bovine MsrA act -1, MsrA inhibitor -2 and PLC-beta3 inh 7.
`CN1CCc2ccccc2C1C1CCNCC1` (stereo unspecified) gave PLC-gamma1 inh 0, bovine MsrA act -1, MsrA inhibitor 0 and PLC-beta3 inh 0.
For O=C(Nc1ccncc1)c1ccc2c(c1)C(=O)N(CC1CCCO1)C2=O (stereo unspecified) the results were PLC-gamma1 inh 11*, bovine MsrA act -3, MsrA inhibitor 1, PLC-beta3 inh 5, PLCgamma1 ctr -3 and PLCbeta3 conf 1.
CC1CN(c2ccc(Cl)cc2)c2nc3c(c(=O)[nH]c(=O)n3C)n2C1 (stereo unspecified) was read as PLC-gamma1 inh 10*, bovine MsrA act -9, MsrA inhibitor 1, PLC-beta3 inh -5, PLCgamma1 ctr -2 and PLCbeta3 conf 0.
For CCCCCCC(=O)NC1CCCCN(Cc2cccc(Cl)c2)C1=O (stereo unspecified) the results were PLC-gamma1 inh -1 and PLC-beta3 inh 6.
Screening C[C@@H]1CN([C@H](C)CO)C(=O)CCCn2nncc2CO[C@H]1CN(C)C(=O)Nc1cccc(Oc2ccccn2)c1 returned PLC-gamma1 inh 9.7*, bovine MsrA act -11, MsrA inhibitor 0, PLC-beta3 inh 1, PLCgamma1 ctr -2 and PLCbeta3 conf 1.
`O=C(Nc1ccc2c(c1)OCCO2)c1cc(-n2cnnc2)ccc1Cl` gave PLC-gamma1 inh 11*, bovine MsrA act -3, MsrA inhibitor 0, PLC-beta3 inh 6, PLCgamma1 ctr -8 and PLCbeta3 conf -5.
For Cn1c(=O)c2c(nc(NCc3cccnc3)n2Cc2cccc(C(F)(F)F)c2)n(C)c1=O the results were PLC-gamma1 inh 12*, bovine MsrA act -4, MsrA inhibitor 1, PLC-beta3 inh 6, PLCgamma1 ctr -2 and PLCbeta3 conf 2.
For Cc1ccc(CNC(=O)c2cc(-c3ccccc3C)nn2CC2CC(c3cccnc3)=NO2)cc1 (stereo unspecified) the results were PLC-gamma1 inh 1, bovine MsrA act 0, MsrA inhibitor 0 and PLC-beta3 inh -8.
Cc1ccsc1/C=N/n1c(-c2cc(-c3ccccc3)n[nH]2)n[nH]c1=S was read as PLC-gamma1 inh 0, bovine MsrA act 0, MsrA inhibitor -1 and PLC-beta3 inh -3.
Screening COc1ccc(NC(=O)C2CC(=O)OC2c2ccccc2)cc1 (stereo unspecified) returned PLC-gamma1 inh 10*, bovine MsrA act -2, MsrA inhibitor 1, PLC-beta3 inh 6, PLCgamma1 ctr -5 and PLCbeta3 conf -1.
COc1ccc(C(CC(=O)c2ccccc2)CC(=O)c2ccccc2)cc1 was read as PLC-gamma1 inh 13*, bovine MsrA act -2, MsrA inhibitor 1, PLC-beta3 inh -4, PLCgamma1 ctr 6 and PLCbeta3 conf 3.
Screening C[C@@H]1CN(c2ccc(N3CCNC[C@H]3C)cc2C#N)C[C@H](C)O1 returned PLC-gamma1 inh -39, MsrA inhibitor 0 and PLC-beta3 inh -52.
For O=C1CCC(/C=C/c2ccccc2)=NN1 the results were PLC-gamma1 inh 3, bovine MsrA act -2, MsrA inhibitor 4 and PLC-beta3 inh 10.
For CC(C)Cc1ccc(S(=O)(=O)Nc2cccnc2)cc1 the results were PLC-gamma1 inh 9.8*, bovine MsrA act -6, MsrA inhibitor 1, PLC-beta3 inh 0, PLCgamma1 ctr -5 and PLCbeta3 conf -8.
COC(=O)C(C(=O)N1CCN(C)CC1)C1CCCCCC1 (stereo unspecified) was read as PLC-gamma1 inh 0, bovine MsrA act -2, MsrA inhibitor -1 and PLC-beta3 inh 0.
For O=C(O)CC(Cc1ccc(Cl)cc1)C(=O)Nc1cc(Cl)ccc1Cl (stereo unspecified) the results were PLC-gamma1 inh 12*, bovine MsrA act 3, MsrA inhibitor 2, PLC-beta3 inh 0, PLCgamma1 ctr -6 and PLCbeta3 conf -6.
Screening Clc1ccccc1OCCN1CCC(Cc2ccccc2)CC1 returned PLC-gamma1 inh 20*, bovine MsrA act -2, MsrA inhibitor 0, PLC-beta3 inh 18*, PLCgamma1 ctr 0 and PLCbeta3 conf -5.
`Cc1cc(C(=O)O)c(C)o1` gave PLC-gamma1 inh 6 and PLC-beta3 inh 0.
For CCOC(=O)C1=CC(=O)CC(C)(C)O1 the results were PLC-gamma1 inh 3, bovine MsrA act -1, MsrA inhibitor 0 and PLC-beta3 inh 3.
Cc1nn(-c2ccccc2)c(OC(=O)c2cccs2)c1S(=O)(=O)c1ccccc1 was read as PLC-gamma1 inh 14*, bovine MsrA act -3, MsrA inhibitor -2, PLC-beta3 inh 6, PLCgamma1 ctr -1 and PLCbeta3 conf 1.
